The campaign covered roughly 190,000 compounds. About 4,000 (2.1%) were called active. Cut-off read from the data, not from the text of the source: active = inhibition above about 58%; inactive = the rest, inconclusive results apart; tested in S. cerevisiae. The sample as a whole holds a higher share of actives than the screen did.
Assay: growth inhibition of WT strain, primary screen, mitochondrial fusion inhibitor project, WT and mutant strains, chemical genetic (AID 1362)
Settings: mitochondrial fusion phenotypic screen, at 10 µM
[1] = WT strain, growth inhibition, stronger effect = higher value

Compound	inhibition [1]	inhibition (mutant strain inhibition) [%]
Cc1ccc(NC(=S)NCc2ccccc2Cl)c(C)c1	41% (inactive)	-1.48
CCC(=O)NC(=S)Nc1ccc(NC(=O)c2ccco2)c(Cl)c1	8.3% (inactive)	-0.75
COc1ccc2c(c1)CCc1c(C(=O)N3CCCC3)noc1-2	-10.3% (inactive)	-6.91
Cc1nnsc1C(=O)N/N=C/c1cccc(C(F)(F)F)c1	36.2% (inactive)	7.39
O=[N+]([O-])c1ccc(Oc2ccc(F)cc2Br)c2ccncc12	68.7% (active)	58.1
CCN(CC)CC(=O)Nc1sc2c(c1C(=O)c1ccccc1C)CCC2	56.7% (inactive)	9.28
COc1ccccc1/C=N\Nc1cc(C)nc(-n2nc(C)cc2C)n1	69.1% (active)	28.4
COc1cccc2cc(S(=O)(=O)c3ccc(C)cc3)/c(=N/NS(=O)(=O)c3ccc(C)cc3)oc12	-19.1% (inactive)	0.47
CCCn1nc(C(=O)N2CCCc3ccccc32)c2ccccc2c1=O	9.04% (inactive)	8.88
O=C(NC1CC1)c1ccc(-c2ccccc2)cc1	-18.3% (inactive)	8.3
O=C(CCN1c2ccccc2Sc2ccccc21)Nc1ccccc1	69.8% (active)	43.4
CN1CCN(S(=O)(=O)c2cccc(C(=O)N3CCc4ccccc43)c2)CC1	-3.09% (inactive)	-6.02
COc1ccccc1NC(=S)NC(=O)C(C)C	48% (inactive)	2.93
Cc1cccc(/C=N/NC(=O)CNc2cccc3ccccc23)n1	18.4% (inactive)	3.37
Cc1cc(OCCOc2cccc3cccnc23)c(C)cc1Cl	14.6% (inactive)	20.4
CC(C)(C)c1ccc(OC2=CS(=O)(=O)c3ccccc32)cc1	59% (active)	35.3
COC(=O)NC1(C(F)(F)F)NC(=O)N(C2CCCCC2)C1=O (stereo unspecified)	6.22% (inactive)	-5.73
O=c1cc(N2CCN(Cc3ccccc3)CC2)c(-c2ccccc2)n[nH]1	-12.8% (inactive)	-10.6
OCCC1CN(Cc2ccc3nsnc3c2)CCN1C1CCCC1 (stereo unspecified)	2.03% (inactive)	2.69
O=C1/C(=C/c2cccs2)CCC1C1CCCC1 (stereo unspecified)	9.28% (inactive)	37.2
O=C(c1ccc(-c2ccccc2)cc1)C1CCCN(C(=O)c2cncs2)C1 (stereo unspecified)	-57.9% (inactive)	9.01
COc1cccc(C2c3[nH]c4ccccc4c3CCN2Cc2cccc(C)n2)c1 (stereo unspecified)	40.2% (inactive)	33.8
NS(=O)(=O)c1ccc(NC(=S)Nc2ccc(Br)c(Cl)c2)cc1	82.6% (active)	54.2
c1ccc(-c2cc(N3CCCCC3)c3ccccc3n2)cc1	36.4% (inactive)	49.1
Cc1ccc(CNC(=O)CN2CCN(Cc3ccc(Cl)cc3)C2=O)cc1	4.82% (inactive)	-0.06
Cc1ccc(Cl)cc1NC(=O)C1CCN(S(C)(=O)=O)CC1	-9.34% (inactive)	-12.3
Cc1ccc(C(=O)/C=C/c2c(C)nn(-c3ccccc3)c2Cl)cc1	59.5% (active)	-6.72

Compound	inhibition [1]	inhibition (mutant strain inhibition) [%]
CCOC(=O)/C(=C\c1ccc([N+](=O)[O-])cc1)C(=O)c1cc(C(C)=O)c(Nc2ccccc2)s1	84.2% (active)	50.2
Cc1nn(-c2ccccc2)c2sc(C(=O)N(Cc3ccco3)C(C)C(=O)NC(C)(C)C)cc12 (stereo unspecified)	68.7% (active)	1.44
COc1cccc(CNC(=O)Cc2csc(Nc3nc(=S)[nH]c4ccccc34)n2)c1	2.48% (inactive)	7.91
O=C(COC(=O)c1ccncc1)c1ccccc1	-12.9% (inactive)	3
COc1ccc2[nH]c(C)c(CCN(Cc3cccs3)C(=S)Nc3ccccc3OC)c2c1	10.9% (inactive)	3.89
O=C(NCc1ccc(Cl)cc1)NCc1ccc(Cl)cc1	4.16% (inactive)	4.87
COCCCNC(=S)N(Cc1ccccc1)Cc1ccc(F)cc1	31.2% (inactive)	41.6
c1ccc2c(NCC3CCCO3)nc(-c3ccncc3)nc2c1 (stereo unspecified)	-20% (inactive)	-11
Cc1ccc(NC(=O)OCc2cncs2)cc1	-3.01% (inactive)	3.18
CC(=O)Nc1cc(C(=O)O)ccc1S(=O)(=O)c1ccc(Cl)cc1	8.84% (inactive)	41.8
CCn1c(SCC(=O)Nc2cc(C)c(Cl)cc2OC)nnc1-c1ccco1	23% (inactive)	32.2
COCCOCCn1cnc2ccccc21	-10.3% (inactive)	-7.09
CCN(CC)CCNC(=O)c1ccc(NS(=O)(=O)c2ccc3c(c2)OCCO3)cc1	-8.91% (inactive)	1.15
COc1ccc(Cl)cc1NC(=O)C(C)N1CCc2ccccc21 (stereo unspecified)	54% (inactive)	18.4
Cc1ccc(S(=O)(=O)/N=C(/Nc2ccc3[nH]c(=O)[nH]c3c2)c2ccccc2)cc1	-20.3% (inactive)	0.61
O=C(c1cccnc1)N(c1cc2sc(=O)oc2c2ccccc12)S(=O)(=O)c1ccccc1	69% (active)	25.4
O=C(c1ccco1)N1CCN(c2cccc(Cl)c2)CC1	7.68% (inactive)	-0.39
CCCCCCOC(=O)NCC(O)c1ccccc1 (stereo unspecified)	-6.62% (inactive)	-10.2
Cn1ccc(=NC=C(C#N)C#N)c2ccccc21	-8.61% (inactive)	4.44
COCCN(C(=S)Nc1ccccc1OC)C1CCN(C(C)C)CC1	-3.78% (inactive)	-1.71
COCCC(=O)Nc1ccc2c(c1)CN(C(=O)CCOC)CC2	-15.9% (inactive)	-11.2
Cc1cc(=O)[nH]c(SCC(N)=O)c1C#N	59.8% (active)	-65.4
c1ccc2c(c1)OCC(c1nn3cnnc3s1)O2 (stereo unspecified)	15.5% (inactive)	14.4
CCOC(=O)C1=C(CC)Nc2ccccc2N=C1N	-42.2% (inactive)	-18.4
O=C(C1CC1)N1CCN=C1SCc1ccc(Cl)cc1	22.2% (inactive)	20.3
CCn1ccnc1CN1CCCC(C(=O)c2ccc3c4c(cccc24)CC3)C1 (stereo unspecified)	42.3% (inactive)	36.2

From PubChem BioAssay AID1362 (SRMLSC, 2008)
